Bioassay records as filed in PubChem BioAssay.
The list is not random: actives were taken first. Their share in the collection is about 4.9%.
tim23-1 inh – tim23-1 yeast growth inhibition; AID 463212; inhibition, % at 20 µM; hit rate 1.3% among 330,000; S. cerevisiae tim23-1 growth, BacTiter-Glo luminescence, 24 h;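 active = growth inhibition of the mutant yeast at or above 50%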;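 note: temperature-sensitive mutant grown at 25 °C; plate controls were DMSO-treated mutant yeast for no effect and medium wells lacking yeast for full effect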
NALP3 yeast inh – blocks the NALP3 inflammasome reconstituted in yeast; Yeast reconstituted NLRP3/ASC/caspase-1, beta-gal luminescence, 24 h; hit rate 0.39% among 330,000; AID 2825; inhibition, % at 10 µM;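 active = inhibition of 50% or more; inactive = inhibition below 50%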;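 note: plate controls were induced DMSO wells for no effect and uninduced yeast grown without galactose for full effect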
tim10-1 inh – tim10-1 yeast growth inhibition; S. cerevisiae tim10-1 ts strain growth, BacTiter-Glo, 24 h; inhibition, % at 20 µM; hit rate 2.2% among 330,000;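 active = inhibition of at least 40%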;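 note: mutant grown at 25 °C; 0% = DMSO wells with yeast and 100% = wells holding no yeast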
NALP1 yeast inh – inhibitors of NALP1 inflammasome in yeast; S. cerevisiae NALP1/ASC/caspase-1 growth, X-gal OD620, 72 h; inhibition, % at 10 µM; hit rate 0.61% among 280,000; in the data active = inhibition mostly above about 24%, no sharp cut-off; inactive = mostly below about 32%
TIM10 inh – growth inhibitors of TIM10 yeast strain; S. cerevisiae TIM10 strain growth, BacTiter-Glo luminescence, 24 h; inhibition, % at 10 µM; hit rate 1.4% among 330,000; AID 463195;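 active = inhibition of 40% or more at the single tested concentration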;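 note: wild-type TIM10 isogenic control strain grown at permissive 25 °C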
SKKanGAS inh – SKKanGAS growth inhibition; S. pyogenes SKKanGAS, kanamycin growth, BacTiter-Glo, 6 h; inhibition, % at 7.5 µM; hit rate 1.3% among 300,000; AID 1662;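 active = mean replicate score, as percent of positive control median, at least 50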;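 note: strain carries kanamycin resistance gene driven by streptokinase promoter and grows in 40 µg/ml kanamycin; loss of luminescence reflects streptokinase promoter inhibition or plain growth inhibition; 0% = median of DMSO wells and 100% = positive control at its reference dose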
tim10-1 conf – confirmation of tim10-1 mutant yeast growth inhibitors | shares compounds with tim10-1 inh | inhibition, % at 20 µM | S. cerevisiae tim10-1 ts strain growth, BacTiter-Glo, 24 h | hit rate 56% among 7,400 | AID 463213;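 active = inhibition of yeast growth at or above a set limit in either of two repeat tests at 20 µM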;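 note: tim10-1 mutant grown at permissive 25 °C to find synthetic lethal compounds; 0% = DMSO yeast wells and 100% = medium wells without yeast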
TIM10 conf – TIM10 yeast growth inhibition, confirmed | shares compounds with TIM10 inh | S. cerevisiae tim10 strain growth, BacTiter-Glo luminescence, 24 h | inhibition, % at 10 µM | AID 463215 | hit rate 63% among 4,600;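 active = inhibition of yeast growth at or above a set limit in either of two replicates at 10 µM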;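 note: this counterscreen used the strain with wild-type TIM10; 0% = yeast with DMSO and 100% = medium wells lacking yeast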
tim23-1 confirm – confirmation of tim23-1 mutant yeast growth inhibitors | shares compounds with tim23-1 inh | S. cerevisiae tim23-1 growth, BacTiter-Glo luminescence, 24 h | inhibition, % at 20 µM | hit rate 83% among 4,400 | AID 463218;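 active = inhibition above about 39% in either of two replicate wells at 20 µM, limit read from the data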;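 note: temperature-sensitive tim23-1 mutant grown at 25 °C; 0% = DMSO wells with yeast and 100% = medium wells without yeast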
The depositor's hits bear a star; · = no result shown.

SMILES | tim23-1 inh | NALP3 yeast inh | tim10-1 inh | NALP1 yeast inh | TIM10 inh | SKKanGAS inh | tim10-1 conf | TIM10 conf | tim23-1 confirm
CCOC(=O)CNc1c(-c2ccccc2)nc2ccc(Cl)cn12 | 51.3* | 17.8 | 40.4* | 24.8 | 40.3* | -6.5 | 32.8* | 2.5 | 51.0*
CCC(C)(C)c1ccc(OCCCC[n+]2ccc(C)cc2)c(C(C)(C)CC)c1 | 60.3* | -31.8 | 41.8* | 6.2 | -37.8 | 18.5 | 17.1 | · | 38.5*
CCOc1ccccc1NC(=O)c1ccccc1NC(=O)c1ccco1 | 11.8 | 6.1 | 19.2 | 21.5 | 9.6 | -0.4 | · | · | ·
CC(=O)Oc1ccc2c(=O)c(Oc3ccccc3[N+](=O)[O-])coc2c1 | 10.8 | 16.8 | 20.7 | 5.9 | 8.0 | -0.3 | · | · | ·
O=c1[nH][nH]c(-c2ccccc2O)c1C(C[N+](=O)[O-])c1cccc(Cl)c1 (configuration not stated) | 55.8* | 21.6 | 43.7* | 100.9* | 47.8* | 45.8 | 44.5* | -8.2 | 54.6*
CC1CCCC(NC(=O)COC(=O)COc2ccc(Br)cc2)C1C (configuration not stated) | 12.2 | 17.9 | 5.9 | · | 2.1 | · | · | · | ·
N/C(=N\OC(=O)C12CC3CC(CC(C3)C1)C2)c1ccccn1 | 51.4* | 13.2 | 61.9* | 23.9 | 41.3* | -5.2 | 44.3* | -15.5 | 48.9*
COc1ccccc1C/C(N)=N/OC(=O)c1cccc([N+](=O)[O-])c1C | 77.8* | 16.6 | 46.2* | 48.0 | 83.4* | 19.0 | 32.6* | -31.7 | 73.8*
CCOc1ccc(Nc2nc3ccccc3n2C)cc1 | 2.5 | 26.2 | 7.0 | · | 7.2 | 0.4 | · | · | ·
Cc1ccc(/C(N)=N/OC(=O)CCC2CCCCC2)cc1 | 77.5* | -1.1 | 59.8* | -2.4 | 83.0* | 2.8 | 43.5* | 81.8* | 70.5*
CCOC(=O)C(C(=O)OCC)C(Nc1ccccc1)c1ccccc1 (configuration not stated) | 36.7 | 31.0 | 60.8* | 28.4 | 42.8* | -9.4 | 50.4* | -19.3 | ·
CC(=O)c1ccc(S(=O)(=O)NCC(=O)NC(c2nc3ccccc3[nH]2)C(C)C)cc1 (configuration not stated) | 11.5 | 3.5 | 6.3 | · | 1.9 | · | · | · | ·
Nc1nccnc1C(=O)OCC(=O)c1ccc[nH]1 | 2.8 | 12.4 | 17.7 | · | 5.4 | -8.4 | · | · | ·
COc1ccc(CCC(=O)N2CCN(S(=O)(=O)c3ccc(OC(F)(F)F)cc3)CC2)cc1 | 22.5 | 15.3 | 16.1 | · | 13.9 | · | · | · | ·
COC(=O)c1sc2ccccc2c1NC(=O)c1ccc(S(=O)(=O)N2CC(C)CC(C)C2)cc1 (configuration not stated) | -5.0 | 2.0 | 10.7 | 18.6 | 4.2 | 27.3 | · | · | ·
O=C(CSc1nc2ccccc2[nH]1)N=Nc1c(O)[nH]c2ccccc12 | 5.1 | -5.6 | 3.1 | 12.9 | 7.8 | 0.5 | · | · | ·
O=[N+]([O-])c1ccc(Cl)cc1NCc1cccnc1 | 3.0 | 19.7 | -7.8 | · | -1.3 | -6.7 | · | · | ·
O=C(Nc1ccc2c(c1)OCO2)N1CCN(c2ncc(C(F)(F)F)cc2Cl)CC1 | 11.8 | -8.7 | 5.6 | -31.0 | 7.3 | 10.1 | · | · | ·
Cc1cccnc1Nc1nc(-c2ccc(O)cc2)cs1 | 75.4* | 21.4 | 57.1* | 0.1 | 31.3 | -20.1 | 17.4 | · | 57.1*
CC(C)(C)C(=O)N1CCN(c2ccnc3cc(Cl)ccc23)CC1 | 12.1 | 19.7 | -3.3 | -68.6 | 3.1 | -16.8 | · | · | ·
Cc1cccc(S(=O)(=O)c2c(N)n(/N=C/c3ccccc3)c3nc4ccccc4nc23)c1 | 7.6 | 4.9 | 9.1 | 11.3 | 14.4 | 28.4 | · | · | ·
NC(=S)N/N=C/c1ccccc1OCCSc1ccc(Cl)cc1 | 54.3* | 16.6 | 43.5* | 7.4 | 56.7* | 14.5 | 31.6* | 3.1 | 34.4
O=S(=O)(Cc1ccccc1)Nc1ccc(F)cc1 | 1.0 | 11.6 | -15.7 | 12.8 | 7.6 | -3.2 | · | · | ·
Cc1cccn2c(=O)c(C(=O)NC3CCCCC3)c(O)nc12 | 54.7* | 41.3 | 42.7* | 9.9 | 14.6 | 6.0 | -37.9 | · | 44.1*
COc1ccc(/C(N)=N/OC(=O)c2cccc([N+](=O)[O-])c2C)cc1 | 71.5* | 11.8 | 65.2* | 19.4 | 83.0* | -8.9 | 53.3* | 78.2* | 59.9*
O=C(Nc1ccc(Cl)cc1C(=O)Nc1ccc(Br)cn1)c1ccco1 | 59.5* | 26.3 | 44.9* | 13.1 | 44.1* | 14.7 | 41.9* | 48.2* | 57.5*
